Measured values published in PubChem BioAssay AID624260 (Broad Institute, 2012).
The whole screen tested about 44,000 compounds, of which about 30 (0.07%) were called active. About 1% were inconclusive and are not listed. This is one part of a sample in which actives are shown more often than they occur. No stated cut-off is given here; in the data, active means inhibition above about 54% (passing the limit was not always enough); inconclusive means no clear call, values can overlap the other calls.

molecular target: Histone-lysine N-methyltransferase NSD2 (Homo sapiens) (UniProt O96028); assay: inhibitors of human NSD2, primary screen, biochemical, plate reader, single point (AID 624260); details: NSD2-SET H3K36me1 DELFIA fluorescence, at 12.5 µM, stronger effect = higher value;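 further: inhibitors reduce the monomethyl H3K36 fluorescence signal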
Sequence (O96028 whole entry, looked up): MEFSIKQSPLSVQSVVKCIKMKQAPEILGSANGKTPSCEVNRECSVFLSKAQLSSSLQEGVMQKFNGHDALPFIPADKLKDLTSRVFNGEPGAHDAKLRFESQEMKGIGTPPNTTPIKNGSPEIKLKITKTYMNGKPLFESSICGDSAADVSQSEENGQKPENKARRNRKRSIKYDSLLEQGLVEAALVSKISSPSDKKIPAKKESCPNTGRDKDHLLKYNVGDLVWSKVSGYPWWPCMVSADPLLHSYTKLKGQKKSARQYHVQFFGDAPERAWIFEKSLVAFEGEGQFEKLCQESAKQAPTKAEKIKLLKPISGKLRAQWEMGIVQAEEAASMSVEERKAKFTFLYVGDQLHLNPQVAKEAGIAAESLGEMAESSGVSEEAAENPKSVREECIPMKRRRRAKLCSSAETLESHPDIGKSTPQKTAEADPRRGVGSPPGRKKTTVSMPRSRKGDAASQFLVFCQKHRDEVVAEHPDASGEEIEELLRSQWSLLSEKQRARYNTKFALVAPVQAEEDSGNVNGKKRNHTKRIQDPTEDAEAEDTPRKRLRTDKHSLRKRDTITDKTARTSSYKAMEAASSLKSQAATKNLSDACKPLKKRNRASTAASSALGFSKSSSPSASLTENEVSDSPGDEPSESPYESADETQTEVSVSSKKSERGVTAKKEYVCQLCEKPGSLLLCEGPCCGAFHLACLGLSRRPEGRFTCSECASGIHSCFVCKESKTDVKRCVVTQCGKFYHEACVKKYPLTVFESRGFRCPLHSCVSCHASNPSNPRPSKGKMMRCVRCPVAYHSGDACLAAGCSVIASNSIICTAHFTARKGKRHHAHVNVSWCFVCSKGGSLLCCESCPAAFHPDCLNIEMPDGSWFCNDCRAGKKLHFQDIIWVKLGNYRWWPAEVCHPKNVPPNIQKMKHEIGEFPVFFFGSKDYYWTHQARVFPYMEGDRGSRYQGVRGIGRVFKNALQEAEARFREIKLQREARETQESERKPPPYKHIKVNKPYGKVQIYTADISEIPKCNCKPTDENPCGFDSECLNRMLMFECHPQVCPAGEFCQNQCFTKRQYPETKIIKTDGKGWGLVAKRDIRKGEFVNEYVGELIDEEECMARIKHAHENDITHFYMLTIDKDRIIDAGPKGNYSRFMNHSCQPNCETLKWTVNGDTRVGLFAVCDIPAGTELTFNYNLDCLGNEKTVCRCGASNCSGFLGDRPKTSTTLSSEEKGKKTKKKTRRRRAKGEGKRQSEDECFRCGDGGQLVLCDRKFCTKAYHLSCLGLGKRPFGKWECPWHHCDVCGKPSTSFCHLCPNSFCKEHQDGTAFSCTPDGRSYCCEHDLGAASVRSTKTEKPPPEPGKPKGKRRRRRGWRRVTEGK

inhibition, inactive:
C[C@@H]1CN([C@H](C)CO)C(=O)c2cc(NS(=O)(=O)c3ccccc3)ccc2O[C@@H](C)CCCCO[C@H]1CN(C)S(=O)(=O)c1ccc(Cl)cc1 -1.56%
Cc1ccc(S(=O)(=O)Nc2ccc3c(c2)C(=O)N([C@H](C)CO)C[C@@H](C)[C@@H](CN(C)C)OCCCC[C@@H](C)O3)cc1 -3.71%
C[C@H]1CN([C@@H](C)CO)S(=O)(=O)c2ccc(Br)cc2O[C@H]1CN(C)C(=O)c1cnccn1 -5.84%
C[C@H]1CN([C@@H](C)CO)C(=O)c2cc(-c3cccc(F)c3)cnc2O[C@@H]1CN(C)C(=O)c1ccccn1 3.24%
O=C(C[C@H]1C[C@H]2c3cc(NC(=O)Nc4ccc(F)cc4)ccc3O[C@H]2[C@@H](CO)O1)NCC1CC1 2.39%
O=C(C[C@H]1C[C@@H]2c3cc(NC(=O)c4cccnc4)ccc3O[C@@H]2[C@@H](CO)O1)NCc1ccccc1F -0.738%
C[C@@H]1CN([C@@H](C)CO)S(=O)(=O)c2ccc(Br)cc2O[C@@H]1CN(C)C(=O)CN(C)C 16.9%
COCC(=O)N(C)C[C@@H]1Oc2cc(C3=CCCC3)ccc2S(=O)(=O)N([C@@H](C)CO)C[C@H]1C -2.03%
CCCNC(=O)N(C)C[C@H]1Oc2ncc(-c3cccc(C#N)c3)cc2C(=O)N([C@@H](C)CO)C[C@H]1C -7.82%
COc1ccc(-c2cnc3c(c2)C(=O)N([C@@H](C)CO)C[C@H](C)[C@H](CN(C)C(=O)Cc2cccnc2)O3)cc1 -0.562%
C[C@H]1CN([C@@H](C)CO)C(=O)c2cc(-c3ccncc3)cnc2O[C@@H]1CN(C)C(=O)c1cccc(F)c1 -0.363%
Cc1ccccc1-c1ccc2c(c1)O[C@@H](CN(C)Cc1ccc(C(=O)O)cc1)[C@H](C)CN([C@H](C)CO)S2(=O)=O -1.98%
C[C@@H]1CN([C@@H](C)CO)C(=O)Cc2cc(NC(=O)Nc3ccc4c(c3)OCO4)ccc2O[C@H]1CN(C)S(=O)(=O)c1ccc(F)cc1 5.36%
O=C(C[C@H]1C[C@H]2c3cc(NC(=O)Nc4ccc(F)cc4)ccc3O[C@H]2[C@H](CO)O1)NCC1CC1 5.06%
Cc1noc(C)c1NC(=O)N(C)C[C@@H]1Oc2ccc(NC(=O)Nc3cccc4ccccc34)cc2CC(=O)N([C@@H](C)CO)C[C@H]1C -4.68%
Cc1noc(C)c1S(=O)(=O)Nc1ccc2c(c1)CC(=O)N([C@@H](C)CO)C[C@@H](C)[C@H](CN(C)S(=O)(=O)c1cccs1)O2 -2.26%
C[C@H](CO)N1C[C@H](C)[C@H](CN(C)C(=O)Nc2ccc3c(c2)OCO3)Oc2cc(C#Cc3ccncc3)ccc2S1(=O)=O 2.61%
CCCN(C)C[C@H]1Oc2cc(C#CCC3CCCC3)ccc2S(=O)(=O)N([C@@H](C)CO)C[C@@H]1C 1.41%
C/C=C/c1cnc2c(c1)C(=O)N([C@@H](C)CO)C[C@@H](C)[C@H](CN(C)Cc1cncnc1)O2 2.06%
CNC[C@H]1Oc2cc(-c3ccc(C(=O)N(C)C)cc3)ccc2S(=O)(=O)N([C@@H](C)CO)C[C@@H]1C 2.38%
O=C(C[C@H]1CC[C@@H](NC(=O)Nc2ccc(F)cc2)[C@H](CO)O1)NCc1cccc(F)c1 9.13%
C[C@H](CO)N1C[C@H](C)[C@@H](CN(C)S(=O)(=O)c2cccc(F)c2)Oc2ncc(-c3cccc(F)c3)cc2C1=O -2.04%
CCC(=O)N(C)C[C@H]1Oc2cc(-c3ccc(C)cc3)ccc2S(=O)(=O)N([C@@H](C)CO)C[C@H]1C -0.743%
C[C@@H]1CN([C@H](C)CO)S(=O)(=O)c2ccc(C#C[C@@H](C)O)cc2O[C@H]1CN(C)C(=O)C1CCCCC1 -2.77%
COc1ccc(NC(=O)N(C)C[C@H]2OCc3ccccc3-c3ccccc3C(=O)N([C@H](C)CO)C[C@@H]2C)cc1 -1.37%
C[C@H]1CN([C@@H](C)CO)C(=O)c2cc(-c3ccncc3)cnc2O[C@H]1CN(C)C(=O)c1cccc(F)c1 -1.28%
COc1ccc(NC(=O)N(C)C[C@@H]2Oc3ccc(NC(=O)Cc4cn(C)c5ccccc45)cc3CC(=O)N([C@@H](C)CO)C[C@H]2C)cc1 -6.14%
C[C@@H]1CN([C@H](C)CO)C(=O)Cc2cc(NC(=O)Nc3cccc4ccccc34)ccc2O[C@H]1CN(C)C(=O)Nc1ccc2c(c1)OCO2 -7.81%
CC(C)NC(=O)N(C)C[C@H]1Oc2ncc(C#CC3(O)CCCC3)cc2C(=O)N([C@H](C)CO)C[C@@H]1C -3.09%
C[C@H](CO)N1C[C@H](C)[C@H](CN(C)Cc2cccnc2)Oc2ncc(C3=CCCC3)cc2C1=O 1.28%
C[C@H](CO)N1C[C@H](C)[C@@H](CN(C)C(=O)Nc2ccccc2)Oc2ncc(C3=CCCC3)cc2C1=O -0.747%
COc1cccc(-c2cnc3c(c2)C(=O)N([C@@H](C)CO)C[C@@H](C)[C@H](CN(C)C(=O)CN(C)C)O3)c1 8.01%
COCC#Cc1ccc2c(c1)O[C@@H](CN(C)Cc1cccnc1)[C@@H](C)CN([C@H](C)CO)S2(=O)=O 5.56%
C[C@@H]1CN([C@@H](C)CO)C(=O)c2cc(-c3cccc(F)c3)cnc2O[C@@H]1CN(C)Cc1ccccc1 -9.63%
COc1ccc(S(=O)(=O)N[C@@H]2C=C[C@@H](CC(=O)N3CCc4ccccc4C3)O[C@@H]2CO)cc1 3.25%
C[C@@H]1CN([C@@H](C)CO)S(=O)(=O)c2ccc(Br)cc2O[C@@H]1CN(C)C(=O)C1CCCCC1 -6.34%
COc1ccc(NC(=O)Nc2ccc3c(c2)[C@H]2C[C@H](CC(=O)NC4CCCC4)O[C@H](CO)[C@H]2O3)cc1 -1.24%
CCC(=O)N(C)C[C@@H]1Oc2ncc(C3=CCCC3)cc2C(=O)N([C@H](C)CO)C[C@@H]1C -1.76%
